Vaccinia Venus: qHTS for Stage-Specific Inhibitors of Vaccinia Orthopoxvirus: Venus Reporter Primary qHTS; 0.46% of 330,000 active; AID 720580, 2013; Vaccinia virus Venus reporter expression, fluorescence; Potency, µM (titrated, usually from 36.5 µM), hits mostly inhibitors; calls by dose curve; tested in A549 cells; also: nearly all actives have a fitted effect of over 30% in size
LASV entry inh: qHTS for Inhibitors of binding or entry into cells for Lassa Virus; Lassa virus pseudotype entry inhibition, cell reporter; Potency, µM (highest dose often 37.9 µM), actives largely listed as inhibitors; 1.2% of 300,000 active; AID 540256, 2011; calls by dose curve; tested in HEK293 cells; also: nearly all actives have a fitted effect of over 50% in size
Cycloheximide cs: Cycloheximide Counterscreen for Small Molecule Inhibitors of Shiga Toxin | cell reporter, cycloheximide protein synthesis inhibition counterscreen | max response, % | 12% of 300,000 active; in the data active = max response mostly above about 13%, no sharp cut-off; inactive = mostly below about 14%; also: read at 38.3 µM for the half of the compounds with a filed dose
MARV entry inh: qHTS for inhibitors of binding or entry into cells for Marburg Virus; Marburg virus pseudotyped entry inhibition, cell reporter; 1.8% of 300,000 active; Potency, µM (doses to about 37.8 µM), usual class: inhibitors; calls by dose curve; tested in HEK293 cells
Vaccinia mCherry: qHTS for Stage-Specific Inhibitors of Vaccinia Orthopoxvirus: mCherry Reporter Primary qHTS | Vaccinia virus mCherry reporter infection, fluorescence | Potency, µM (highest dose often 36.5 µM), most hits filed as inhibitors | 0.63% of 310,000 active; calls by dose curve; tested in A549 cells; also: nearly all actives have a fitted effect of over 35% in size
Shiga toxin inh: A qHTS for Small Molecule Inhibitors of Shiga Toxin | Vero cells, Shiga toxin protein synthesis inhibition reporter | AID 2315, 2010 | inhibition, % at 38.7 µM | 9.2% of 290,000 active; in the data active = inhibition mostly above about 28%, no sharp cut-off; inactive = mostly below about 43%
Numbers stand for hits; 0 = inactive; ? = inconclusive; - = no result given; [ ] = dose if it differs, or a comment. Many of the other results were omitted from the sample, so hits are more common in it than they were.

SMILES | Vaccinia Venus | LASV entry inh | Cycloheximide cs | MARV entry inh | Vaccinia mCherry | Shiga toxin inh
COCc1nnc(NC(=O)c2ccc(OC)cc2OC)s1 | 0 | ? | 46.8 | ? | 0 | 104.1
O=C(CCCc1ccccc1)NCc1ccc(Cl)cc1 | 0 | ? | 0 | 0 | 0 | -
N#C/C(=C/c1ccc(N2CCCCC2)o1)C(=O)Nc1ccc2ccccc2c1 | 0 | 0 | 40 | ? | 0 | 88
CCCOc1ccc2oc(=O)c3c(c2c1)CCCN3C(=O)CN1CCc2ccccc2C1 | ? | ? | 0 | ? | - | 0
CC#CC(=O)N1CCC(C(=O)Nc2ccc(Oc3ccccc3)nc2)CC1 | - | - | 34.4 | - | - | 86.8
O=C(CSc1nc2ccccc2c(=O)n1CC1CCCO1)NCC1CCCO1 (stereo not drawn) | - | 0 | 0 | 0 | - | 0
O=[N+]([O-])c1cc(N=Nc2ccc3ccccc3c2)ccc1O | - | - | 13.5 | - | - | -
COCCNC(=O)c1[nH]c2cc(C)ccc2c1Sc1ccc(Cl)cc1 | 0 | 0 | - | 0 | 0 | -
Cc1cc(NC(=O)c2ccc3c(c2)OCO3)no1 | 0 | ? | 29 | ? | 0 | 106
O=C(OC1CCN(CCCl)CC1)C(c1ccccc1)c1ccccc1 | ? | - | - | 10µM | 0 | -
CCc1cc(C(c2cccc(OC)c2)N2CCOCC2)c(NC(=O)c2ccccc2)s1 (stereo not drawn) | 0 | 0 | 37.6 | 0 | 0[1.46 µM] | 0
Cc1ccc(C)c(NC(=O)Cn2cc(S(=O)(=O)Cc3cccc(Cl)c3)c3ccccc32)c1 | 0 | 0 | - | - | 0 | -
Cc1occc1C(=O)N/N=C/C=C/c1ccccc1[N+](=O)[O-] | 0 | 0 | 42 | 0 | 0 | 0
COc1ccc(C(=O)Nc2ccccc2NC(=O)c2ccco2)c(OC)c1 | - | - | 0 | - | - | 0
CS(=O)(=O)N(CC(=O)N1CCc2ccccc2C1)c1ccccc1Br | - | - | 0 | - | - | 0
COc1ccccc1-c1cc(-c2ccccc2)nc(SC(C(N)=O)c2ccccc2)c1C#N (stereo not drawn) | ? | ? | 0 | 15µM | ? | 0
CCN(Cc1ccccc1)C(=O)c1cc(S(=O)(=O)N2CCOCC2)cn1C | 0 | - | 0 | - | 0 | 0
C/C(=N\N1C(=O)c2ccccc2NC1c1ccco1)c1ccccc1O (stereo not drawn) | - | ? | 32 | 8.2µM | - | 65
COc1ccc(OCCOC(=O)Nc2ccccc2)cc1 | ? | 0 | 0 | 0 | 0 | 0
CC(=O)Nc1ccc(-c2csc(NC(=O)CCNC(=O)c3ccco3)n2)cc1 | 0 | 0 | - | 0 | 0 | -
COc1ccc(NS(=O)(=O)c2ccc3nc(COc4ccc5ccccc5c4)[nH]c3c2)cc1 | 28µM | ? | 0 | ? | ? | 0
COc1ccc2nc(/C=N/NC(=O)CCCCCNC(=O)OC(C)(C)C)ccc2c1 | 0 | 0 | 41 | ? | 0 | 0
CCOC(=O)c1cc(C)n(CCc2cnc[nH]2)c1C | 0 | ? | 15 | 0 | - | 0
COc1cccc(NCc2nnc(SC(C(=O)N(C)C)c3ccccc3)n2C2CCCCC2)c1 (stereo not drawn) | 0 | - | - | - | 0 | -
C#CCSc1nnc(-c2ccc(O)cc2)o1 | 0 | ? | 52.9 | ? | 0 | 62.1
SMILES | Vaccinia Venus | LASV entry inh | Cycloheximide cs | MARV entry inh | Vaccinia mCherry | Shiga toxin inh
Cc1ccc(C(=O)NC2CCc3ccccc3C2=O)cc1 (stereo not drawn) | 0 | ? | 30 | ? | 0 | 65
Nc1cc(C(=O)OCC(=O)N2CCOCC2)ccc1Cl | 0 | 0 | 35 | ? | 0 | 58
COC(=O)c1ccccc1NC(=O)Cc1nc(-c2ccccc2)sc1-c1ccc(C)cc1 | 0 | 0 | 32.7 | 0 | 0 | 35.1
CCOCCCNC(=O)C(c1ccccc1)N(Cc1ccc2c(c1)OCO2)C(=O)c1ccc(NC(C)=O)cc1 (stereo not drawn) | 0 | ? | - | ? | 0 | -
COc1ccc(Nc2nc(-c3cccs3)nc3ccccc23)c(OC)c1 | 0 | ? | 0 | ? | 0 | 0
CCCn1cc(S(=O)(=O)c2ccc(CC)cc2)c(=O)c2cc(F)c(N3CCN(C)CC3)cc21 | 0 | 0 | - | - | 0 | -
COc1ccc(NC(=O)C(Cc2cc(C)cc(C)c2)C(C)C(=O)O)cc1 (stereo not drawn) | 0 | 0 | 0 | 0 | 0 | 0
Cc1ccc(Cn2c(C(=O)O)c(CNC3CCCC3)c3ccc(C)cc32)cc1 | 0 | 0 | - | - | 0 | -
COc1cccc(OC)c1C(=O)NNC(=O)c1cccc(COc2ccc3c(c2)CCC3)c1 | 0 | ? | 64.8 | ? | 0 | 183.9
Cc1cccc(NC(=O)c2ccc(Cl)nc2)n1 | 0 | 0 | 0 | 0 | 0 | 0
CN(c1ccc(C(=O)Nc2cccc(O)c2)cc1)S(=O)(=O)c1ccccc1 | 0 | 0 | 19 | ? | 0 | 0
CC(C)[C@H](NC(=O)OCc1ccccc1)C(=O)NCc1ccccc1 | - | 0 | 0 | 0 | - | 0
O=C(O)c1ccc(N=c2oc3cc(O)ccc3cc2C(=O)NCc2ccccc2)cc1 | - | 0 | 0 | 0 | - | 0
COc1ccccc1CN(C)C(=O)c1ccc(COc2ccccc2)cc1 | 0 | ? | 0 | 0 | 0 | 0
CSc1ccc(/C=C/C(=O)NC(=O)c2ccccc2O)cc1 | - | - | 9.6 | - | - | 0
COC(=O)c1c(C)[nH]c(C(=O)/C=C/c2ccccc2Cl)c1C | - | - | 61 | - | - | 105
COc1ccc(/C=N/NC(=O)CCCCCNC(=O)c2ccccc2)cc1 | 0 | 0 | 0 | 0 | 0 | 0
Nc1c(C(=O)N/N=C/c2ccc([N+](=O)[O-])cc2)sc2nnc(-c3ccccc3)c(-c3ccccc3)c12 | - | - | 0 | - | - | 0
O=C1NCCC/C1=N/Nc1cc(F)ccc1F | - | - | 36 | - | - | 42
CC(C)C1OC(CCc2ccccc2)Cc2[nH][nH]c(=O)c21 (stereo not drawn) | 0 | - | - | - | 0 | -
FC(F)(F)c1cccc(-c2cc3nc(NC4CCCCC4)ccn3n2)c1 | 0 | - | - | - | 0 | -
Cc1ccc(SCc2cc(=O)n3[nH]c(C)nc3n2)cc1 | 0 | 0 | 0 | 0 | 0 | 0
Cc1ccc(/C=C/C(=O)NC2CCS(=O)(=O)C2)cc1 (stereo not drawn) | - | - | 20 | - | - | 0
O=C1C2CC=CCC2C(=O)N1n1cnnc1 (stereo not drawn) | - | - | 0 | - | - | 0
O=C(CSc1nccn1C1CCCC1)Nc1ccc(C(F)(F)F)cc1 | 0 | ? | - | - | 0 | -
SMILES | Vaccinia Venus | LASV entry inh | Cycloheximide cs | MARV entry inh | Vaccinia mCherry | Shiga toxin inh
COc1ccc(-c2ccc(C(=O)NCC3Cc4cccc(-c5nc(C)cnc5C)c4O3)o2)cc1 (stereo not drawn) | 0 | - | - | - | 0 | -
O=C(/C=C/c1ccc(Br)cc1)NC1CCCCCC1 | - | ? | 17 | 0 | - | 62
Cc1ccc(NC(=O)c2cccc(OCc3c(C)noc3C)c2)cc1 | 0 | 0 | 28.7 | ? | 0 | 0
O=C(O)CSc1cccc[n+]1[O-] | - | 0 | 0 | 0 | - | 0
Cc1nn(C)cc1CN1CCOc2ccc(CN3CCC(Oc4cccnc4)CC3)cc2C1 | 0 | - | - | - | 0 | -
CCc1nn2c(=O)cc(COC(=O)c3ccccc3NC(=O)COc3ccc(C)c(C)c3)nc2s1 | 0 | 0 | - | - | 0 | -
O=C(c1cnn(C(=O)COc2ccccc2F)c1)c1cc(F)ccc1O | 0 | 0 | 0 | 0 | 0 | 0
O=C(NCC1CCC2(CCN(Cc3cccc4cccnc34)CC2)O1)c1ccco1 (stereo not drawn) | 0 | - | - | - | 0 | -
CCCCc1ccc(NC(=S)N2CCCC(C)C2)cc1 (stereo not drawn) | 0 | 0 | 21 | ? | 0 | 41

Screening results deposited in PubChem by National Center for Advancing Translational Sciences (NCATS).
